High-throughput results as filed in PubChem BioAssay.
Sampled rows, rich in hits. Any-hit rate of the full collection: about 2.4%.
D2 ag-1 – activates the human D2 dopamine receptor. P14416. DiscoveRx PathHunter D2 beta-arrestin, luminescence, 90 min; 100% = 57 uM dopamine signal. activation, % (test concentration not listed). hit rate 0.084% among 360,000; in the data active = activation above about 40%; inconclusive = between about 15% and that limit
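Agonist mode: compounds alone added to overnight-plated D2 PathHunter cells for 90 min at 37 C, with 57 uM final dopamine (EC100) defining full response. Beta-arrestin recruitment detected by chemiluminescent reagent, read after 1 h at ambient temperature.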
D2 PAM-1 – positive allosteric modulators of human D2 dopamine receptor | P14416 | HEK293 T-REx D2, calcium flux, EC20 dopamine potentiation | potentiation, % at 10 µM | hit rate 0.34% among 340,000 | AID 485347;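 active = potentiation over 3 SD above the plate norm, cut at about 30% in these data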; also: 0% is about no effect
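Cells plated with tetracycline inducer and held overnight at 30 C; calcium dye loaded 30–90 min at room temperature; baseline taken, compound added and read 180 s; EC20 dopamine then added and read 180 s.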
D2 ag-2 – agonists of human D2 dopamine receptor; activation, % at 2 µM; hit rate 0.53% among 340,000; HEK293 T-REx D2 cells, calcium flux agonist mode;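 active = activation over 3 SD above normal in the single-dose calcium agonist read, cut at about 30% in these data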; also: 0% is about no effect
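Agonism is scored from calcium flux in a force-coupled, inducible HEK293 cell line expressing D2, read kinetically for 180 s after compound addition against dopamine controls.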
D2 antag – antagonists of human D2 dopamine receptor. P14416. HEK293 TREx D2 cells, calcium flux, dopamine EC80. inhibition, % at 10 µM. hit rate 2% among 340,000. AID 485344; in the data active = inhibition above about 30%; inactive = below that, where a call was filed; also: 0% is about no effect
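Measurement of antagonist activity uses fluorescent calcium dye in inducible HEK293 T-REx D2 cells: 10 s baseline, compound addition with 180 s read, EC80 dopamine addition with a further 180 s read.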
D2 PAM-2 – potentiates the human D2 dopamine receptor allosterically; P14416; DiscoveRx D2 beta-arrestin cells, luminescence, 90 min; 100% = 57 uM dopamine signal; potentiation, % (concentration not given with the values); hit rate 0.23% among 360,000; AID 624464; in the data active = potentiation above about 50%; inconclusive = mostly about 30% to 49%
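PathHunter beta-arrestin assay in DiscoveRx D2 cells. Compounds were added with an EC20 of dopamine (50 nM final) for 90 min at 37 deg C. Luminescence was read 1 h after detection reagent, with 57 uM dopamine as the EC100 control.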
D3 arrestin ag – confirmation of human D3 dopamine receptor agonists, beta-arrestin. DiscoveRx D3 beta-arrestin cells, luminescence, 90 min. Potency, µM (doses to about 76.9 µM), without a hit: at the top dose activation, hits mostly activators. hit rate 4% among 2,300. shares compounds with D2 ag-2;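 also: potency is read from the fitted curve at half-maximal effect; 100% = dopamine control response; nearly all actives have a fitted effect of over 70% in size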
Target sequence (P35462 whole entry, looked up): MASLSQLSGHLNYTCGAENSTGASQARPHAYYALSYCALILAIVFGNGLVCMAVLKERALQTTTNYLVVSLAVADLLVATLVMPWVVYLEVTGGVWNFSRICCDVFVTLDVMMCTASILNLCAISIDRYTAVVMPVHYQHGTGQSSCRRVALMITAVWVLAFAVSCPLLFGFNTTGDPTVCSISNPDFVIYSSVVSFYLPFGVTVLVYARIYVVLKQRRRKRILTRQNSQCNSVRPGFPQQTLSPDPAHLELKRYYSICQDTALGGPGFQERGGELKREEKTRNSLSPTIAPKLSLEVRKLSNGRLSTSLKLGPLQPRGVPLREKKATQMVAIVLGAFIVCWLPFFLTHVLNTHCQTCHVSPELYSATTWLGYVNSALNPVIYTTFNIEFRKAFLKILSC
D2 ag-3 – activates human D2 dopamine receptor in D3 counterscreen. shares compounds with D2 ag-2. DiscoveRx PathHunter D2 beta-arrestin, luminescence, 90 min; response scale: percent relative to full dopamine signal. Potency, µM (titrated, usually from 76.9 µM), for inactives: top-dose activation, actives largely listed as activators. hit rate 5.9% among 2,300. AID 720507; also: potency is read from the fitted curve at half-maximal effect; % of control where 0% means no effect; nearly all actives have a fitted effect of over 70% in size
* marks the source's active call; other numbers are inactive results; ? = inconclusive; . = no result given. Unless noted, calls follow the shape of the dose curve; as a rule, active = well fitted activation curve with a large enough effect; inconclusive = small, poorly fitted or top-dose-only effect; inactive = flat fitted curve, though single readings scatter.

SMILES | D2 ag-1 | D2 PAM-1 | D2 ag-2 | D2 antag | D2 PAM-2 | D3 arrestin ag | D2 ag-3
O=C1C[C@@H]2c3c(cccc3CN1Cc1ccc(F)cc1)C[C@@H](O)[C@H]2O | -3 | 5 | 1 | -4 | -7 | -5% | -3%
COc1cc(OC)c2c(-c3ccccc3)cc(=O)oc2c1C(CCN1CCN(c2ccccc2)CC1)c1ccc(N(C)C)cc1 (configuration not stated) | 4 | . | . | . | -19 | -6% | 19%
Cc1cc(NCc2ccc3c(c2)OCO3)n2nc(C)nc2n1 | -3 | 11 | -1 | 13 | 0 | . | .
CCCCCCc1cc2cc(-c3nnc(-c4ccccc4OC)o3)c(=O)oc2cc1O | ? | -1 | 110* | -43 | 155* | . | .
CCC(C(=O)OCC(=O)Nc1c(C)nn(-c2ccccc2)c1C)c1ccccc1 (configuration not stated) | 0 | 3 | 0 | 18 | 4 | . | .
Nc1cc(N)nc(SCCc2ccccc2)n1 | 2 | -1 | 1 | 47* | 1 | . | .
O=C(c1ccc(C(F)(F)F)cc1)C1CCCN(C(=O)Cn2cncn2)C1 (configuration not stated) | -4 | -4 | 0 | 20 | -13 | -8% | 0%
Nc1nc(C(=O)N2CCOCC2)nn1C(=O)c1ccc(Cl)cc1 | 0 | 6 | 0 | 23 | 0 | -12% | -10%
O=C(Nc1cccc(F)c1)Nc1cnccn1 | 1 | 11 | 1 | -13 | -9 | . | .
COc1ccc(CNCCNC(=O)c2ccco2)c(OC)c1OC | 2 | -15 | 48* | -6 | -18 | -4% | -4%
COc1ccc(-c2cc(C#N)nc(Cl)n2)cc1 | -2 | 5 | 3 | 26 | -4 | -15% | -3%
CCOC(=O)c1c(S(=O)(=O)NCC(=O)Nc2cccc(C)c2C)c(C)n(C)c1C | -1 | -1 | 0 | 5 | -4 | . | .
Cc1ccc(OCCSCc2nc3ccccc3[nH]2)cc1 | -4 | . | . | . | -3 | . | .
CCN(CC)S(=O)(=O)c1ccc(C(=O)NC(=S)N2CCN(c3ccccc3O)CC2)cc1 | -2 | . | . | . | -13 | . | .
CC1(C)O[C@@H]2[C@H](O1)[C@@H](CO)O[C@H]2n1cnc2c(=O)[nH]cnc21 | -2 | -2 | -1 | -9 | 0 | -3% | -2%
O=C(O)CCCC(=O)Nc1nc(-c2ccccc2)cs1 | -3 | -9 | -1 | -4 | -2 | . | .
COc1ccc(NC(=O)CN2CCN(c3ccccc3F)CC2)cc1 | -1 | 6 | 0 | -1 | -42 | . | .
Cc1ccc2c(c1)[nH]c1c(=O)n(Cc3ccco3)cnc12 | -1 | -17 | 33* | 18 | 2 | 1% | 0%
CCN1CCc2c(sc(NC(=O)c3ccc(S(=O)(=O)N(CCOC)CCOC)cc3)c2C(N)=O)C1 | . | -4 | 0 | . | . | . | .
O=C(NCc1nc2ccccc2[nH]1)C1=C[C@@H](C2CC2)C[C@@H](OCc2ccc(CO)cc2)O1 | 1 | 2 | 2 | 8 | -40 | . | .
COc1ccc(C(=O)Nc2ccc(NC(=O)c3ccccc3)cc2)cc1S(=O)(=O)N1CCOCC1 | 3 | -18 | 0 | 16 | -10 | . | .
CCOC(=O)N1CCC(NC(=O)c2ccc(Cl)cc2)CC1 | -4 | -6 | 0 | 2 | -13 | . | .
COc1ccc(NC(=O)CN(C)C(=O)C2CSC3(C)CCC(=O)N23)cc1 (configuration not stated) | -3 | 0 | 1 | -10 | 6 | -3% | 1%
N#Cc1ccc(S(=O)(=O)N2CCN(CN3C(=O)CC4(CCCC4)C3=O)CC2)cc1 | 2 | . | . | . | 2 | . | .
N#Cc1c(/N=C/c2ccc(-c3ccc(C(=O)O)c(Cl)c3)o2)sc2c1CCCC2 | ? | -12 | 45* | -4 | 15 | 40µM* | ?
SMILES | D2 ag-1 | D2 PAM-1 | D2 ag-2 | D2 antag | D2 PAM-2 | D3 arrestin ag | D2 ag-3
Cc1nc(NCCc2ccccc2)c2nnn(Cc3ccccc3Cl)c2n1 | 9 | -16 | 23 | -3 | -4 | 22% | 19%
N#CCN(C(=O)COC(=O)CCCNC(=O)c1ccc(Cl)cc1)c1ccccc1 | 0 | 2 | 0 | -11 | -10 | -3% | 2%
COc1ccccc1C(=O)NCCN1CCN(c2ccccc2)CC1 | ? | -13 | 72* | 83* | ? | ? | ?
CN(Cc1ccccc1)C(=O)c1cccc(NC(=O)Cc2ccc(NC(=O)C3CCN(C(=O)C4CCC4)CC3)cc2)c1 | 0 | . | . | . | . | . | .
COc1ccc(NC(=O)Cc2cccs2)cc1S(=O)(=O)N1CCCCC1 | 0 | . | . | . | -21 | . | .
Cc1cc(=O)nc2c3ccccc3n(C(C)C(=O)Nc3cc(F)ccc3F)n12 (configuration not stated) | -2 | . | . | . | -11 | . | .
COc1ccc(CCC(=O)Nc2cccc(Cl)c2)cc1 | -2 | -9 | 0 | -11 | -19 | . | .
O=C(c1ccccc1)N1CCN(CC#Cc2ccccc2)CC1 | 3 | -9 | . | . | -7 | ? | 6%
CCOc1ccc(C(=O)N/N=C(\c2ccccc2)c2ccccn2)cc1 | -4 | 5 | -1 | 21 | -28 | -23% | -11%
CC(C)C(=O)NC(Nc1ccccc1F)C(Cl)(Cl)Cl (configuration not stated) | 0 | -6 | 1 | -2 | -6 | . | .
CN(C)S(=O)(=O)c1ccc(NC(=O)/C=C/c2ccccc2Cl)cc1 | ? | 18 | 14 | 13 | -13 | ? | 15%
CCOc1ccc(CCNC(=O)c2ccc3nc(N4CCOCC4)sc3c2)cc1OCC | 0 | 7 | 0 | 8 | -4 | 14% | 1%
FC(F)(F)c1cccc(NC(=S)N2CCN(c3ccccn3)CC2)c1 | -5 | -12 | 24 | 2 | -7 | 4% | 4%
O=C(Cc1cccc(NC(=O)C2CCN(C(=O)C3CC3)CC2)c1)Nc1cccc(C(=O)N2CCCC2)c1 | 2 | 4 | 1 | 2 | 10 | -4% | -5%
O=C(NCc1ccc2c(c1)OCO2)C1CCCN1C(=O)Nc1ccccc1 (configuration not stated) | -1 | -6 | 0 | 66* | -15 | -11% | -2%
